# Inconclusive results are not listed. A call without a number means that no potency is given here. The source made the active and inactive calls. Calls come from the whole dose curve; as a rule, active = well fitted cell-killing curve with a large enough effect; inconclusive = small, poorly fitted or top-dose-only effect, or effect the other way; inactive = no such curve, though single readings can be large or run the other way.
# Experiments:
# [1] = Quantitative High-Throughput drug screen in 47 multiple myeloma cell lines against the NCATS MIPE library collection: FR4_PLB cell viability assay (AID 1918924; note: nearly all actives have a fitted effect of over 35% in size)
# Procedure, shortened: (§1)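 We plated 500 myeloma cells per well, pinned in MIPE 4.0 compounds, and incubated for 48 hours at 37C. ATP was then quantified with CellTiter-Glo, with DMSO and media-only wells defining 100% and 0%.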
# [2] = Quantitative High-Throughput drug screen in 47 multiple myeloma cell lines against the NCATS MIPE library collection: AMO1_DSMZ cell viability assay (AID 1918927; note: nearly all actives have a fitted effect of over 30% in size)
# Procedure, shortened: (§2)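 Myeloma cells (500 per well) were exposed to MIPE 4.0 compounds by pin transfer and incubated 48 hours at 37C, 5% CO2. Viability was read as ATP by CellTiter-Glo luminescence, normalised to DMSO (100%) and media-only (0%) wells.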
# [3] = Quantitative High-Throughput drug screen in 47 multiple myeloma cell lines against the NCATS MIPE library collection: ARD_JJKsccE7 cell viability assay (AID 1918929)
# Procedure, shortened: as §2
# [4] = Quantitative High-Throughput drug screen in 47 multiple myeloma cell lines against the NCATS MIPE library collection: Karpas620_DSMZ cell viability assay (AID 1918959); note: nearly all actives have a fitted effect of over 30% in size
# Procedure, shortened: as §1
# [5] = Quantitative High-Throughput drug screen in 47 multiple myeloma cell lines against the NCATS MIPE library collection: KMM1_JCRB cell viability assay (AID 1918960); note: nearly all actives have a fitted effect of over 30% in size
# Procedure, shortened: (§3)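 Viability screen: myeloma cells (500/well) incubated 48 h at 37 °C, humidified 5% CO2, with pinned library compounds; CellTiter-Glo added, luminescence read; DMSO wells set 100%, medium-only wells 0%.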
# [6] = Quantitative High-Throughput drug screen in 47 multiple myeloma cell lines against the NCATS MIPE library collection: EJM_DSMZ cell viability assay (AID 1918926; note: nearly all actives have a fitted effect of over 30% in size)
# Procedure, shortened: as §2
# [7] = Quantitative High-Throughput drug screen in 47 multiple myeloma cell lines against the NCATS MIPE library collection: ARP1_JJKsccF8 cell viability assay (AID 1918928; note: nearly all actives have a fitted effect of over 40% in size)
# Procedure, shortened: as §3
# [8] = Quantitative High-Throughput drug screen in 47 multiple myeloma cell lines against the NCATS MIPE library collection: Karpas417_ECACC cell viability assay (AID 1918961); settings: Karpas417 myeloma viability, CellTiter-Glo ATP luminescence, 48 h; viability (% of DMSO): at 45.8 µM (top of the series)
# Procedure, shortened: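 Viability readout: CellTiter-Glo luminescence following 5 min room-temperature incubation with reagent. Prior exposure: 48 h, 37C, humidified 5% CO2, 500 cells per well.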
# [9] = Quantitative High-Throughput drug screen in 47 multiple myeloma cell lines against the NCATS MIPE library collection: Delta47_JCRB cell viability assay (AID 1918925; note: nearly all actives have a fitted effect of over 45% in size)
# Procedure, shortened: as §2
# Potency is the fitted concentration of half-maximal effect.
smiles,measurement,setting,value
O=C(Nc1nnc(-c2ccco2)o1)c1cc(-c2ccccc2)nc2ccccc12,Potency,[1],23.5 µM (active)
same,Potency,[2],9.35 µM (active)
same,Potency,[3],18.7 µM (active)
same,Potency,[4],20.9 µM (active)
same,Potency,[5],14.8 µM (active)
CS[C@H]1SC[C@@H]2C(=O)N(C)[C@H](C(C)C)C(=O)OC[C@H](NC(=O)c3cnc4ccccc4n3)C(=O)N[C@H](C)C(=O)N(C)[C@@H]1C(=O)N(C)[C@H](C(C)C)C(=O)OC[C@H](NC(=O)c1cnc3ccccc3n1)C(=O)N[C@H](C)C(=O)N2C,Potency,[1],0.0042 µM (active)
same,Potency,[6],0.0059 µM (active)
same,Potency,[7],0.0033 µM (active)
same,Potency,[4],0.001 µM (active)
COC(=O)C1C2CC3c4[nH]c5cc(OC)ccc5c4CCN3CC2CC(OC(=O)c2cc(OC)c(OC)c(OC)c2)C1OC (stereo unspecified),Potency,[1],3.72 µM (active)
same,Potency,[3],20.9 µM (active)
same,Potency,[4],23.5 µM (active)
CC(C)C[C@H](NC(=O)[C@@H](NC(=O)c1cccc(-c2ccccc2)n1)[C@@H](C)O)B(O)O,Potency,[1],0.0209 µM (active)
same,Potency,[6],0.0469 µM (active)
same,Potency,[7],0.0166 µM (active)
same,Potency,[4],0.0148 µM (active)
same,Potency,[5],0.0074 µM (active)
C[C@]12C=CC(=O)N[C@@H]1CC[C@H]1[C@H]3CC[C@@H](C(=O)Nc4cc(C(F)(F)F)ccc4C(F)(F)F)[C@@]3(C)CC[C@@H]12,Potency,[1],18.7 µM (active)
same,Potency,[2],inactive
same,Potency,[3],inactive
same,Potency,[4],inactive
same,Potency,[5],inactive
COC1=C2C[C@@H](C)C[C@H](OC)[C@@H](O)[C@@H](C)C=C(C)[C@H](OC(N)=O)[C@@H](OC)C=CC=C(C)C(=O)NC(=CC1=O)C2=O,Potency,[1],0.332 µM (active)
same,Potency,[6],0.372 µM (active)
same,Potency,[7],0.118 µM (active)
Cc1cc(-c2nnc3n2CCCCC3)c(C)n1-c1ccccc1,Potency,[1],inactive
same,Potency,[2],inactive
same,Potency,[7],inactive
OC[C@H]1OC(O)C[C@@H](O)[C@H]1O (stereo partly specified),Potency,[1],inactive
same,Potency,[6],inactive
same,Potency,[7],inactive
same,Potency,[4],inactive
same,Potency,[8],inactive
COc1ccc(Nc2cc(-c3cnc(N)nc3)nc(N3CCOCC3)n2)cn1,Potency,[1],4.18 µM (active)
same,Potency,[2],3.72 µM (active)
same,Potency,[7],0.469 µM (active)
same,Potency,[4],2.64 µM (active)
same,Potency,[5],0.59 µM (active)
O=C(O)[C@H](CC(=O)N1C[C@@H]2CCCC[C@H]2C1)Cc1ccccc1,Potency,[1],inactive
same,Potency,[6],inactive
same,Potency,[7],inactive
same,Potency,[4],inactive
CCCCCCCN(CC)CCCC(O)c1ccc(NS(C)(=O)=O)cc1 (stereo unspecified),Potency,[1],inactive
same,Potency,[7],inactive
same,Potency,[3],20.9 µM (active)
NC(=O)N1CCC(CC(=O)N2CCC([C@H]3c4ncc(Br)cc4CCc4cc(Cl)cc(Br)c43)CC2)CC1,Potency,[1],20.9 µM (active)
same,Potency,[6],20.9 µM (active)
same,Potency,[7],13.2 µM (active)
same,Potency,[3],2.09 µM (active)
same,Potency,[4],14.8 µM (active)
same,Potency,[5],18.7 µM (active)
same,Potency,[8],10.5 µM (active)
CC(C)Oc1ccc(C(=O)N[C@H](CNC(=O)CN(C)C)Cc2ccc(-c3cn4cccc([C@H](C)O)c4n3)cc2)cc1Cl,Potency,[1],0.148 µM (active)
same,Potency,[2],0.332 µM (active)
same,Potency,[7],0.935 µM (active)
same,Potency,[3],0.264 µM (active)
same,Potency,[4],0.187 µM (active)
same,Potency,[5],0.209 µM (active)
same,Potency,[8],inactive
O=C(NC1CC1)c1cccc(-c2ccc3c(NC(=O)C4CC4)n[nH]c3c2)c1,Potency,[1],2.09 µM (active)
same,Potency,[7],14.8 µM (active)
same,Potency,[4],inactive
COc1ccc(S(=O)(=O)Nc2cc(-c3c(O)ccc4ccccc34)c(O)c3ccccc23)cc1,Potency,[9],9.35 µM (active)
same,Potency,[6],23.5 µM (active)
same,Potency,[2],14.8 µM (active)
same,Potency,[7],11.8 µM (active)
same,Potency,[3],5.26 µM (active)
same,Potency,[4],1.66 µM (active)
same,Potency,[5],8.33 µM (active)
CCCCC(=O)O[C@]1(C(=O)CO)[C@@H](C)C[C@H]2[C@@H]3CCC4=CC(=O)C=C[C@]4(C)[C@@]3(F)[C@@H](O)C[C@@]21C,Potency,[1],inactive
same,Potency,[6],inactive
same,Potency,[4],inactive
CC(=O)NC(CS)C(=O)O (stereo unspecified),Potency,[9],inactive
same,Potency,[6],inactive
COc1cccc2c1C(=O)c1c(O)c3c(c(O)c1C2=O)C[C@@](O)(C(=O)CO)C[C@@H]3O[C@H]1C[C@H](N)[C@H](OC2CCCCO2)[C@H](C)O1 (stereo partly specified),Potency,[1],3.72 µM (active)
same,Potency,[6],2.35 µM (active)
same,Potency,[7],3.32 µM (active)
same,Potency,[3],inactive
same,Potency,[4],inactive
same,Potency,[5],inactive
same,Potency,[8],inactive
NC1=N[C@H]2[C@H](CS[C@H]2CCCCC(=O)O)N1,Potency,[1],inactive
same,Potency,[6],inactive
same,Potency,[7],inactive
same,Potency,[5],inactive
O=c1ccn([C@@H]2O[C@H](CO)[C@H](O)[C@@H]2F)c(=O)[nH]1,Potency,[1],inactive
same,Potency,[7],inactive
same,Potency,[3],inactive
same,Potency,[4],inactive
same,Potency,[5],inactive
same,Potency,[8],inactive
C=C1C[C@@]2(O)O[C@@]3(C[C@H]2C(C)C)[C@H](C)CC[C@H]13,Potency,[9],inactive
same,Potency,[6],inactive
same,Potency,[2],inactive
same,Potency,[7],inactive
same,Potency,[3],inactive
same,Potency,[4],inactive
COc1cc(C)c(C=CC(C)=CC=CC(C)=CC(=O)O)c(C)c1C,Potency,[1],inactive
same,Potency,[2],inactive
same,Potency,[7],inactive
same,Potency,[4],7.43 µM (active)
same,Potency,[8],inactive
N=c1ccn2c(n1)O[C@H]1[C@@H](O)[C@@H](CO)O[C@H]12,Potency,[1],inactive
same,Potency,[6],inactive
same,Potency,[7],0.332 µM (active)
same,Potency,[4],16.6 µM (active)
same,Potency,[5],10.5 µM (active)
CCCNS(=O)(=O)Nc1ncnc(OCCOc2ncc(Br)cn2)c1-c1ccc(Br)cc1,Potency,[1],inactive
same,Potency,[7],inactive
same,Potency,[3],inactive
same,Potency,[5],inactive
C[C@]12CC[C@@H]3c4ccc(O)cc4CC[C@H]3[C@H]1CC[C@H]2O,Potency,[1],16.6 µM (active)
same,Potency,[2],14.8 µM (active)
same,Potency,[4],4.18 µM (active)
CC(C)c1cnn2c(NCc3ccccc3)cc(NCCCCCCN)nc12,Potency,[1],18.7 µM (active)
same,Potency,[6],13.2 µM (active)
same,Potency,[7],16.6 µM (active)
same,Potency,[3],20.9 µM (active)
same,Potency,[5],16.6 µM (active)
COC(=O)[C@@H]1[C@H]2C[C@@H]3c4[nH]c5ccccc5c4CCN3C[C@@H]2CC[C@@H]1O,Potency,[9],inactive
same,Potency,[6],inactive
same,Potency,[2],inactive
same,Potency,[7],inactive
same,Potency,[3],inactive
CC(C)(C)c1nc2c3cc[nH]c(=O)c3c3cc(F)ccc3c2[nH]1,Potency,[1],0.833 µM (active)
same,Potency,[6],2.96 µM (active)
same,Potency,[4],inactive
Cc1cc(O)c2c(c1)C(=O)c1cccc(O)c1C2=O,Potency,[1],inactive
same,Potency,[6],inactive
same,Potency,[3],inactive
same,Potency,[4],inactive
same,Potency,[5],inactive
same,viability (% of DMSO),[8],136% (active)
C[N+](C)([O-])CCNc1ccc(NCC[N+](C)(C)[O-])c2c1C(=O)c1c(O)ccc(O)c1C2=O,Potency,[1],inactive
same,Potency,[7],inactive
same,Potency,[4],inactive
same,Potency,[5],inactive
CCCCCCCCc1ccc(CCC(N)(CO)CO)cc1,Potency,[9],5.26 µM (active)
same,Potency,[6],23.5 µM (active)
same,Potency,[2],8.33 µM (active)
same,Potency,[7],10.5 µM (active)
same,Potency,[3],14.8 µM (active)
same,Potency,[4],8.33 µM (active)
same,Potency,[5],6.62 µM (active)
C[C@H]1COc2c(N3CCN(C)CC3)c(F)cc3c(=O)c(C(=O)O)cn1c23,Potency,[1],inactive
same,Potency,[2],inactive
same,Potency,[7],inactive
same,Potency,[4],inactive
same,Potency,[5],inactive
CCN(C(=O)c1c(O)c2c(Cl)cccc2n(C)c1=O)c1ccccc1,Potency,[1],inactive
same,Potency,[6],inactive
same,Potency,[7],inactive
same,Potency,[4],16.6 µM (active)
same,viability (% of DMSO),[8],104% (active)
CC(C)c1cc(C(C)C)c(CC(=O)NS(=O)(=O)Oc2c(C(C)C)cccc2C(C)C)c(C(C)C)c1,Potency,[4],inactive
same,Potency,[5],4.69 µM (active)
C=C1CCC2[C@](C)(CO)C(O)CC[C@]2(C)C1CC=C1C(=O)OCC1O (stereo partly specified),Potency,[6],inactive
same,Potency,[7],inactive
same,Potency,[3],inactive
same,Potency,[4],inactive
same,Potency,[5],inactive
O=C(Nc1cccc(Nc2ncc(Br)c(NCCc3cnc[nH]3)n2)c1)N1CCCC1,Potency,[6],16.6 µM (active)
same,Potency,[2],inactive
same,Potency,[7],18.7 µM (active)
same,Potency,[4],inactive
same,Potency,[5],inactive

# Reference: PubChem BioAssay (NCATS)
